Assay results reported in PubChem BioAssay (EPA / NIEHS).
Calls of active or inactive are those of the source. The calls were made as follows: active = hit-call score of the fitted dose curve at least 0.9, where 1 is the maximum; inactive = score below 0.9.

Each molecule was assayed on Transforming Growth Factor (TGFB1), TGFB1 (gene 7040) (assay: LTEA_HepaRG_TGFB1: Life Technologies and Expression Analysis (LTEA) Assay for Transforming Growth Factor (TGFB1) Transporter using HepaRG (AID 2283533)). Settings: mRNA level, 48 h; actives raise or lower the signal.
How it was run: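 Differentiated human HepaRG cells in serum-free induction medium were exposed in duplicate for 48 h to eight concentrations (top 100 uM, half-log steps, 0.5% DMSO). TGFB1 mRNA was quantified by qRT-PCR, normalized to ACTB, GAPDH, POLR2A, and fitted bidirectionally against DMSO.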

Compound	outcome	AC50
Cc1[nH]cnc1C[C@H]1CCc2c(C)c3ccccc3n2C1=O	inactive	–
Cc1ccc(N)cc1O	inactive	–
COc1ccc(/C=C/S(=O)(=O)NC(=O)c2ccc(C)cc2Cl)cc1	inactive	–
Nc1ccc(Nc2ccccc2)cc1	inactive	–
CNS(=O)(=O)c1cc(C(=O)N2CCC(CCN3C4CCC3CC(n3c(C)nc5ccccc53)C4)(c3cccc(F)c3)CC2)c(Cl)cc1F (centres undefined)	–	19.4 µM (active)
O=P(OC(CCl)CCl)(OC(CCl)CCl)OC(CCl)CCl	–	62.9 µM (active)
CC(C)c1cccc(C(C)C)c1N1C(=O)c2ccc(O)cc2C1=O	inactive	–
Oc1ccc2c(c1)-c1ccccc1C2	inactive	–
CCOCCO	inactive	–
C=CCCCCCCCCC(=O)O	inactive	–
O=C(O)c1cccc(Oc2ccccc2)c1	inactive	–
CC(C)CC(C)(O)C#CC(C)(O)CC(C)C (centres undefined)	inactive	–
CC1(C)C(=O)N(Br)C(=O)N1Br	inactive	–
C1=CCCC=CCCC=CCC1	inactive	–
COc1cccc(-c2ccc(/C=C\CN3CCCCCC3)cc2Cl)c1	–	87.3 µM (active)
CC(=O)OCCC(C)C	inactive	–
O=c1n(CC2CO2)c(=O)n(CC2CO2)c(=O)n1CC1CO1 (centres undefined)	inactive	–
Cc1ccc(O)cc1	inactive	–
CCN(C(=O)c1cc(C)cc(OC[C@H](C)Nc2ccncc2)c1)C(C)C	inactive	–
COC(=O)c1c(Cl)c(Cl)c(C(=O)OC)c(Cl)c1Cl	inactive	–
CC[C@H](C)C(=O)O[C@H]1C[C@@H](C)C=C2C=C[C@H](C)[C@H](CC[C@@H]3C[C@@H](O)CC(=O)O3)[C@H]21	inactive	–
CC(C)=CCC/C(C)=C/CO	inactive	–
CCOC(=O)c1ccc(C2CCC(NC[C@H](O)COc3ccc(O)c(NS(C)(=O)=O)c3)CC2)cc1 (some centres undefined)	inactive	–
CCOC(=O)COc1ccc2c(c1)CC(NCC(O)c1cccc(Cl)c1)CC2 (centres undefined)	inactive	–
CC/C(=C\C(=N/O)C(N)=O)C(C)[N+](=O)[O-] (centres undefined)	inactive	–
O=C(O)CCN(C1(C(=O)NO)CCCC1)S(=O)(=O)c1ccc(Oc2ccc(F)cc2)cc1	inactive	–
O=C1CCC(N2C(=O)c3ccccc3C2=O)C(=O)N1 (centres undefined)	inactive	–
O=C(OC[C@H]1O[C@@H](OC(=O)c2cc(O)c(O)c(OC(=O)c3cc(O)c(O)c(O)c3)c2)[C@H](OC(=O)c2cc(O)c(O)c(OC(=O)c3cc(O)c(O)c(O)c3)c2)[C@@H](OC(=O)c2cc(O)c(O)c(OC(=O)c3cc(O)c(O)c(O)c3)c2)[C@@H]1OC(=O)c1cc(O)c(O)c(OC(=O)c2cc(O)c(O)c(O)c2)c1)c1cc(O)c(O)c(OC(=O)c2cc(O)c(O)c(O)c2)c1	–	2.96 µM (active)
CCc1cc(SCc2sc(-c3ccc(C(F)(F)F)cc3)nc2CN2CCN(c3ccc(OC)cc3)CC2)ccc1OCC(=O)O	–	28.9 µM (active)
